Here are results for 39 molecules from PubChem BioAssay (NCATS).

Inconclusive results are not listed. Entries that show only a call come without a potency. The source made the active and inactive calls. Calls come from the whole dose curve; as a rule, active = well fitted inhibition curve with a large enough effect; inconclusive = small, poorly fitted or top-dose-only effect; inactive = flat fitted curve, though single readings scatter.
Potency is the fitted concentration of half-maximal effect.

The assay relates to JCK. As to the kind of experiment: qHTS profiling for inhibitors of Plasmodium falciparum proliferation (AID 504749). Note: nearly all actives have a fitted effect of over 60% in size. Particulars: P. falciparum in erythrocytes, SYBR Green DNA, 72 h; series mostly up to 28.7 µM. The method, boiled down:
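Parasite proliferation within erythrocytes, 72 h exposure. Endpoint: SYBR Green I fluorescence after overnight lysis at room temperature. Controls: 0.29 uM artemisinin, DMSO.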
A general note: In qHTS, concentration-response curves come from the screen itself.
For the molecule `S=C=Nc1ccc(N=C=S)cc1`, the Potency entry was “inactive”. Under `N=C(N)n1cccn1` stands “inactive”.

For `Cc1cccc(C)c1NC(=O)NC1=CCCN1C`, the Potency entry was “inactive”. In the case of `Cc1cc(-c2ccc(N=Nc3ccc4c(S(=O)(=O)O)cc(S(=O)(=O)O)c(N)c4c3O)c(C)c2)ccc1N=Nc1ccc2c(S(=O)(=O)O)cc(S(=O)(=O)O)c(N)c2c1O`, the Potency result was “inactive”. For the molecule `O=P(O)(O)O`, the Potency result was “inactive”. With `CN(CCO)CC(O)Cn1cnc2c1c(=O)n(C)c(=O)n2C` (centres undefined) (tested in a mixture with another compound), the Potency result is “inactive”. On to `O=C(O)Cc1cc(I)c(Oc2ccc(O)c(I)c2)c(I)c1`, for which the Potency result is “inactive”.

`COC1=C(OC)C(=O)C(C/C=C(\C)CC/C=C(\C)CC/C=C(\C)CC/C=C(\C)CC/C=C(\C)CC/C=C(\C)CC/C=C(\C)CC/C=C(\C)CC/C=C(\C)CCC=C(C)C)=C(C)C1=O`: the Potency entry was “inactive”.

For `CN=C1C=CC(=C(c2ccc(N(C)C)cc2)c2ccc(N(C)C)cc2)C=C1`, the Potency was 2510 nM (active). For `CCOc1ccc(S(=O)(=O)O)c2cccnc12`, the Potency result was “inactive”. On to `FC(F)(F)COCC(F)(F)F`, for which the Potency result was “inactive”. With `O=C(O)[C@H]1C(=CCO)O[C@H]2CC(=O)N12`, the Potency result is “inactive”. In the case of `CC1CC(O)CC(C)(C)C1` (centres undefined), the Potency entry was “inactive”. In the case of `Cc1ncc(C[n+]2csc(CCOP(=O)(O)O)c2C)c(N)n1`, the Potency entry was “inactive”. `CCCCO`: the Potency entry is “inactive”.

With `CCOC(=S)SSC(=S)OCC`, the Potency entry is “inactive”. With `N[C@H](CC(=O)O)C(=O)O`, the Potency result is “inactive”.

`CCC(C(=O)NC(N)=O)c1ccccc1` (centres undefined): the Potency entry is “inactive”. As to `CCN(CC)CCOC(=O)c1cccnc1`, the Potency entry is “inactive”.

For `NC(=S)NS(=O)(=O)c1ccc(N)cc1`, the Potency result was “inactive”. As for `COc1cc2c(cc1OC)[C@@H](Cc1cc(OC)c(OC)c(OC)c1)[N+](C)(CCCOC(=O)CC/C=C/CCC(=O)OCCC[N+]1(C)CCc3cc(OC)c(OC)cc3[C@H]1Cc1cc(OC)c(OC)c(OC)c1)CC2` (some centres undefined), the Potency result is “inactive”.

Regarding `Cc1ncc(COP(=O)(O)O)c(CN)c1O`, the Potency entry was “inactive”. As for `C[C@H](N)C(=O)N[C@@H](C)P(=O)(O)O`, the Potency result was “inactive”.

In the case of `CO[C@H]1C[C@@H]2CC[C@@H](C)[C@@](O)(O2)C(=O)C(=O)N2CCCC[C@H]2C(=O)O[C@H]([C@H](C)C[C@@H]2CC[C@@H](OC(=O)C(C)(CO)CO)[C@H](OC)C2)CC(=O)[C@H](C)/C=C(\C)[C@@H](O)[C@@H](OC)C(=O)[C@H](C)C[C@H](C)/C=C/C=C/C=C/1C`, the Potency entry was “inactive”. As for `CC1=C(/C=C/C(C)=C/C=C/C(C)=C/C(=O)Oc2c(C)c(C)c3c(c2C)CC[C@@](C)(CCC[C@H](C)CCC[C@H](C)CCCC(C)C)O3)C(C)(C)CCC1`, the Potency entry is “inactive”. Turning to `CCCCCCCCCCCCCC(=O)OCC(COP(=O)([O-])OCC[N+](C)(C)C)OC(=O)CCCCCCCCCCCCC` (centres undefined), the Potency entry is “inactive”. For `CC(C)c1ncc([N+](=O)[O-])n1C`, the Potency entry was “inactive”. Under `NC(=O)[C@@H]1CCCN1C(=O)[C@H](Cc1cnc[nH]1)NC(=O)[C@@H]1CCC(=O)N1` stands “inactive”; under `Cc1ccccn1`, “inactive”; under `Nc1nccs1`, “inactive”. Turning to `O=C(NCCNCC(O)COc1ccc(O)cc1)N1CCOCC1` (centres undefined), the Potency entry is “inactive”.

For `CC(C)CCC[C@@H](C)[C@H]1CC[C@H]2[C@@H]3CC=C4C[C@@H](O)CC[C@]4(C)[C@H]3CC[C@]12C`, the Potency entry was “inactive”.

With `CS(=O)(=O)OCC(O)C(O)COS(C)(=O)=O` (centres undefined), the Potency result is “inactive”. For `NCC[C@H](O)C(=O)N[C@@H]1C[C@H](N)[C@@H](O[C@H]2O[C@H](CN)CC[C@H]2N)[C@H](O)[C@H]1O[C@H]1O[C@H](CO)[C@@H](O)[C@H](N)[C@H]1O`, the Potency entry is “inactive”. For the molecule `OCC(O)CO`, the Potency result was “inactive”. On to `CCOc1ccc(NC(=S)Nc2ccc(OCC)cc2)cc1`, for which the Potency entry was “inactive”. For the molecule `CCOC(=O)c1cc(-c2ccccc2)nc2ccc(C)cc12`, the Potency result is “inactive”. In the case of `OCl`, the Potency entry was “inactive”.

In the case of `CCc1ncnc2cc(OC)c(OC)cc12`, the Potency entry was “inactive”.
